# Paper PMC11006913
# Numbering of substitutions follows the chain as printed.
# Tests used:
# Test in all cases: PBM; 200 nM protein, PBS
# Settings in all cases: dsDNA, one strand shown
# [1] = molecular target: HOXB4 (Homo sapiens, UniProt P17483 148-234)
# [2] = molecular target: HOXC9 (Homo sapiens, UniProt P31274 178-260, K195R)
# [3] = molecular target: HOXB6 (Homo sapiens, UniProt P17509 132-218, K202E)
# [4] = molecular target: HOXB4 (Homo sapiens, UniProt P17483 148-234, V174I)
# [5] = molecular target: HOXC9 (Homo sapiens, UniProt P31274 178-260)
# [6] = molecular target: MSX2 (Homo sapiens, UniProt P35548 130-214, R199I)
# [7] = molecular target: HOXC9 (Homo sapiens, UniProt P31274 178-260, R193K)
# [8] = molecular target: MSX2 (Homo sapiens, UniProt P35548 130-214)
# [9] = molecular target: HOXC9 (Homo sapiens, UniProt P31274 178-260, R222W)
# [10] = molecular target: MSX2 (Homo sapiens, UniProt P35548 130-214, F161Y)
# [11] = molecular target: HOXB6 (Homo sapiens, UniProt P17509 132-218)
# [12] = molecular target: HOXA7 (Homo sapiens, UniProt P31268 116-202)
# [13] = molecular target: HOXA7 (Homo sapiens, UniProt P31268 116-202, W177C)
# [14] = molecular target: HOXA4 (Homo sapiens, UniProt Q00056 201-287, W262R)
# [15] = molecular target: HOXA2 (Homo sapiens, UniProt O43364 129-215, R185T)
# [16] = molecular target: HOXA4 (Homo sapiens, UniProt Q00056 201-287, R217L)
# [17] = molecular target: HOXD13 (Homo sapiens, UniProt P35453 263-343, T313R)
# [18] = molecular target: HOXA2 (Homo sapiens, UniProt O43364 129-215, R185K)
# [19] = molecular target: HOXD13 (Homo sapiens, UniProt P35453 263-343)
# [20] = molecular target: HOXA4 (Homo sapiens, UniProt Q00056 201-287)
# [21] = molecular target: HOXD13 (Homo sapiens, UniProt P35453 263-343, T313A)
# [22] = molecular target: HOXA2 (Homo sapiens, UniProt O43364 129-215, Y150S)
# [23] = molecular target: HOXA4 (Homo sapiens, UniProt Q00056 201-287, W262F)
# [24] = molecular target: HOXA2 (Homo sapiens, UniProt O43364 129-215)
# [25] = molecular target: T1, PAX4 (Homo sapiens, UniProt O43316 9-242, R200K)
# T1 sequence: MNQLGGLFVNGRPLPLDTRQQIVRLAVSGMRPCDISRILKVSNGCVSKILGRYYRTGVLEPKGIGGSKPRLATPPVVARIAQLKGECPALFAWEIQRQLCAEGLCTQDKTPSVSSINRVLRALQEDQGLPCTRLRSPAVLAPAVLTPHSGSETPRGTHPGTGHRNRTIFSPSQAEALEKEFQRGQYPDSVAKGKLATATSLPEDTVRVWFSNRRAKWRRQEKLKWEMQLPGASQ
# [26] = molecular target: T2, PAX4 (Homo sapiens, UniProt O43316 9-242)
# T2 sequence: T1 sequence with K192R
# [27] = molecular target: T3, PAX4 (Homo sapiens, UniProt O43316 9-242, R200Q)
# T3 sequence: T1 sequence with K192Q
# [28] = molecular target: T4, PAX4 (Homo sapiens, UniProt O43316 9-242, F177V)
# T4 sequence: T1 sequence with F169V, K192R
# [29] = molecular target: T5, PAX4 (Homo sapiens, UniProt O43316 9-242, F177Y)
# T5 sequence: T1 sequence with F169Y, K192R
# [30] = molecular target: T6, PAX4 (Homo sapiens, UniProt O43316 9-242, R227W)
# T6 sequence: T1 sequence with K192R, R219W
# [31] = molecular target: HOXC10 (Homo sapiens, UniProt Q9NYD6 254-340)
# [32] = molecular target: HOXC10 (Homo sapiens, UniProt Q9NYD6 254-340, K271E)
# [33] = molecular target: T7, NKX2-6 (Homo sapiens, UniProt A6NCS4 118-204, R150C)
# T7 sequence: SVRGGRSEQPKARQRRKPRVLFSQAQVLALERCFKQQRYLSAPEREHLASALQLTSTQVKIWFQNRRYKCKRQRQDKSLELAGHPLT
# HOXA4 (Homo sapiens, UniProt Q00056 201-287, R217L), sequence (Q00056 201-287 R217L): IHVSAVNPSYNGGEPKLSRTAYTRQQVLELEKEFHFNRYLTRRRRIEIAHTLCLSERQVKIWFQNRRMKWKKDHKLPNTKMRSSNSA
# HOXC9 (Homo sapiens, UniProt P31274 178-260, K195R), sequence (P31274 178-260 K195R): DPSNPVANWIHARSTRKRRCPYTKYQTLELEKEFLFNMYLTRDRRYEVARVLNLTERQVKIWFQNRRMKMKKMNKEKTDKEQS
# HOXB6 (Homo sapiens, UniProt P17509 132-218), sequence (P17509 132-218): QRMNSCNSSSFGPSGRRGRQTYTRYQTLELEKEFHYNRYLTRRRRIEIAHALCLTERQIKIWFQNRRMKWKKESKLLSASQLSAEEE
# HOXC9 (Homo sapiens, UniProt P31274 178-260), sequence (P31274 178-260): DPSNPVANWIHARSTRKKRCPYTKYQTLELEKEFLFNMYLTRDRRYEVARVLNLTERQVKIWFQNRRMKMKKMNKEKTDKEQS
# HOXB4 (Homo sapiens, UniProt P17483 148-234, V174I), sequence (P17483 148-234 V174I): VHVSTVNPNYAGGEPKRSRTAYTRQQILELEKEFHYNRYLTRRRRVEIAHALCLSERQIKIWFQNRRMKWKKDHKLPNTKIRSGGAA
# HOXA7 (Homo sapiens, UniProt P31268 116-202, W177C), sequence (P31268 116-202 W177C): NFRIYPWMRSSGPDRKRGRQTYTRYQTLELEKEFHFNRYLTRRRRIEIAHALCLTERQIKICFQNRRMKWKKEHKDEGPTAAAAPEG
# HOXA4 (Homo sapiens, UniProt Q00056 201-287, W262F), sequence (Q00056 201-287 W262F): as the sequence (Q00056 201-287 R217L) above, with L17R, W62F counted along it
# HOXA7 (Homo sapiens, UniProt P31268 116-202), sequence (P31268 116-202): as the sequence (P31268 116-202 W177C) above, with C62W counted along it
# HOXB6 (Homo sapiens, UniProt P17509 132-218, K202E), sequence (P17509 132-218 K202E): as the sequence (P17509 132-218) above, with K71E counted along it
# HOXC9 (Homo sapiens, UniProt P31274 178-260, R222W), sequence (P31274 178-260 R222W): as the sequence (P31274 178-260) above, with R45W counted along it
# HOXB4 (Homo sapiens, UniProt P17483 148-234), sequence (P17483 148-234): as the sequence (P17483 148-234 V174I) above, with I27V counted along it
# HOXC9 (Homo sapiens, UniProt P31274 178-260, R193K), sequence (P31274 178-260 R193K): as the sequence (P31274 178-260) above, with R16K counted along it
# HOXA4 (Homo sapiens, UniProt Q00056 201-287, W262R), sequence (Q00056 201-287 W262R): as the sequence (Q00056 201-287 R217L) above, with L17R, W62R counted along it
# HOXA4 (Homo sapiens, UniProt Q00056 201-287), sequence (Q00056 201-287): as the sequence (Q00056 201-287 R217L) above, with L17R counted along it
# HOXD13 (Homo sapiens, UniProt P35453 263-343, T313R), sequence (P35453 263-343 T313R): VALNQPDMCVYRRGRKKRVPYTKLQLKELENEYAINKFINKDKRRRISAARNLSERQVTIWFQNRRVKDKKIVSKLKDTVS
# MSX2 (Homo sapiens, UniProt P35548 130-214), sequence (P35548 130-214): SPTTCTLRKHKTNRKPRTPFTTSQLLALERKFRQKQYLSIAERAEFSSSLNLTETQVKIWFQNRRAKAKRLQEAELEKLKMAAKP
# HOXD13 (Homo sapiens, UniProt P35453 263-343), sequence (P35453 263-343): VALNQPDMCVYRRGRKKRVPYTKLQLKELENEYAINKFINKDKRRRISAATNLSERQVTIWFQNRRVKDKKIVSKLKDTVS
# HOXD13 (Homo sapiens, UniProt P35453 263-343, T313A), sequence (P35453 263-343 T313A): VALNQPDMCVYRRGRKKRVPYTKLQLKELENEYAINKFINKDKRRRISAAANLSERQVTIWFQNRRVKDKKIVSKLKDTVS
# MSX2 (Homo sapiens, UniProt P35548 130-214, F161Y), sequence (P35548 130-214 F161Y): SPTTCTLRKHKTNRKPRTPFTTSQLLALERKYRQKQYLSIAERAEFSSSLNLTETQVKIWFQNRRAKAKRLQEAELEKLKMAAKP
# MSX2 (Homo sapiens, UniProt P35548 130-214, R199I), sequence (P35548 130-214 R199I): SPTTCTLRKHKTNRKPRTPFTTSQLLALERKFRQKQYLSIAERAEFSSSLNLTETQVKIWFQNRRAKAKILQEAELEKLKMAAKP
# HOXA2 (Homo sapiens, UniProt O43364 129-215, Y150S), sequence (O43364 129-215 Y150S): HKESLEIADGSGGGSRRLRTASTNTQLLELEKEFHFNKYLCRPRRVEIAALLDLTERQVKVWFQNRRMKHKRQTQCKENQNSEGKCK
# HOXA2 (Homo sapiens, UniProt O43364 129-215, R185K), sequence (O43364 129-215 R185K): as the sequence (O43364 129-215 Y150S) above, with S22Y, R57K counted along it
# HOXA2 (Homo sapiens, UniProt O43364 129-215), sequence (O43364 129-215): as the sequence (O43364 129-215 Y150S) above, with S22Y counted along it
# HOXC10 (Homo sapiens, UniProt Q9NYD6 254-340, K271E), sequence (Q9NYD6 254-340 K271E): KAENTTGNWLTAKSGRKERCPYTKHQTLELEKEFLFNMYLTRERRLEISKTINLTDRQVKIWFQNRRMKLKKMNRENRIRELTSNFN
# HOXA2 (Homo sapiens, UniProt O43364 129-215, R185T), sequence (O43364 129-215 R185T): as the sequence (O43364 129-215 Y150S) above, with S22Y, R57T counted along it
# HOXC10 (Homo sapiens, UniProt Q9NYD6 254-340), sequence (Q9NYD6 254-340): as the sequence (Q9NYD6 254-340 K271E) above, with E18K counted along it
sequence,measurement,setting,value
CCGGACCA,binding signal,[1],"7.72 upbm affinity estimate (log intensity, higher = more binding, comparable within an allelic series)"
same,binding signal,[2],"9.48 upbm affinity estimate (log intensity, higher = more binding, comparable within an allelic series)"
same,binding signal,[3],"9.06 upbm affinity estimate (log intensity, higher = more binding, comparable within an allelic series)"
same,binding signal,[4],"7.8 upbm affinity estimate (log intensity, higher = more binding, comparable within an allelic series)"
same,binding signal,[5],"9.57 upbm affinity estimate (log intensity, higher = more binding, comparable within an allelic series)"
same,binding signal,[6],"9.46 upbm affinity estimate (log intensity, higher = more binding, comparable within an allelic series)"
same,binding signal,[7],"9.51 upbm affinity estimate (log intensity, higher = more binding, comparable within an allelic series)"
same,binding signal,[8],"9.39 upbm affinity estimate (log intensity, higher = more binding, comparable within an allelic series)"
same,binding signal,[9],"9.77 upbm affinity estimate (log intensity, higher = more binding, comparable within an allelic series)"
same,binding signal,[10],"9.4 upbm affinity estimate (log intensity, higher = more binding, comparable within an allelic series)"
same,binding signal,[11],"8.79 upbm affinity estimate (log intensity, higher = more binding, comparable within an allelic series)"
ACCGTGCC,binding signal,[1],"7.42 upbm affinity estimate (log intensity, higher = more binding, comparable within an allelic series)"
same,binding signal,[12],"8.5 upbm affinity estimate (log intensity, higher = more binding, comparable within an allelic series)"
same,binding signal,[4],"7.71 upbm affinity estimate (log intensity, higher = more binding, comparable within an allelic series)"
same,binding signal,[13],"8.5 upbm affinity estimate (log intensity, higher = more binding, comparable within an allelic series)"
CTGGCGGC,binding signal,[1],"7.3 upbm affinity estimate (log intensity, higher = more binding, comparable within an allelic series)"
same,binding signal,[14],"9.71 upbm affinity estimate (log intensity, higher = more binding, comparable within an allelic series)"
same,binding signal,[12],"8.57 upbm affinity estimate (log intensity, higher = more binding, comparable within an allelic series)"
same,binding signal,[15],"7.15 upbm affinity estimate (log intensity, higher = more binding, comparable within an allelic series)"
same,binding signal,[16],"9.74 upbm affinity estimate (log intensity, higher = more binding, comparable within an allelic series)"
same,binding signal,[4],"7.49 upbm affinity estimate (log intensity, higher = more binding, comparable within an allelic series)"
same,binding signal,[17],"9.52 upbm affinity estimate (log intensity, higher = more binding, comparable within an allelic series)"
same,binding signal,[18],"10.3 upbm affinity estimate (log intensity, higher = more binding, comparable within an allelic series)"
same,binding signal,[19],"9.59 upbm affinity estimate (log intensity, higher = more binding, comparable within an allelic series)"
same,binding signal,[20],"9.58 upbm affinity estimate (log intensity, higher = more binding, comparable within an allelic series)"
same,binding signal,[21],"9.5 upbm affinity estimate (log intensity, higher = more binding, comparable within an allelic series)"
same,binding signal,[22],"10.5 upbm affinity estimate (log intensity, higher = more binding, comparable within an allelic series)"
same,binding signal,[13],"8.35 upbm affinity estimate (log intensity, higher = more binding, comparable within an allelic series)"
same,binding signal,[23],"9.86 upbm affinity estimate (log intensity, higher = more binding, comparable within an allelic series)"
same,binding signal,[24],"7.36 upbm affinity estimate (log intensity, higher = more binding, comparable within an allelic series)"
CGCCGAAG,binding signal,[1],"7.84 upbm affinity estimate (log intensity, higher = more binding, comparable within an allelic series)"
same,binding signal,[2],"9.52 upbm affinity estimate (log intensity, higher = more binding, comparable within an allelic series)"
same,binding signal,[3],"9.07 upbm affinity estimate (log intensity, higher = more binding, comparable within an allelic series)"
same,binding signal,[4],"7.65 upbm affinity estimate (log intensity, higher = more binding, comparable within an allelic series)"
same,binding signal,[5],"9.6 upbm affinity estimate (log intensity, higher = more binding, comparable within an allelic series)"
same,binding signal,[7],"9.42 upbm affinity estimate (log intensity, higher = more binding, comparable within an allelic series)"
same,binding signal,[9],"9.77 upbm affinity estimate (log intensity, higher = more binding, comparable within an allelic series)"
same,binding signal,[11],"9.15 upbm affinity estimate (log intensity, higher = more binding, comparable within an allelic series)"
ACCTCTCG,binding signal,[1],"7.54 upbm affinity estimate (log intensity, higher = more binding, comparable within an allelic series)"
same,binding signal,[14],"9.8 upbm affinity estimate (log intensity, higher = more binding, comparable within an allelic series)"
same,binding signal,[16],"9.73 upbm affinity estimate (log intensity, higher = more binding, comparable within an allelic series)"
same,binding signal,[4],"7.48 upbm affinity estimate (log intensity, higher = more binding, comparable within an allelic series)"
same,binding signal,[20],"9.69 upbm affinity estimate (log intensity, higher = more binding, comparable within an allelic series)"
same,binding signal,[23],"9.82 upbm affinity estimate (log intensity, higher = more binding, comparable within an allelic series)"
AGGGGGGG,binding signal,[1],"7.37 upbm affinity estimate (log intensity, higher = more binding, comparable within an allelic series)"
same,binding signal,[2],"9.2 upbm affinity estimate (log intensity, higher = more binding, comparable within an allelic series)"
same,binding signal,[25],"9.12 upbm affinity estimate (log intensity, higher = more binding, comparable within an allelic series)"
same,binding signal,[26],"9.16 upbm affinity estimate (log intensity, higher = more binding, comparable within an allelic series)"
same,binding signal,[4],"7.23 upbm affinity estimate (log intensity, higher = more binding, comparable within an allelic series)"
same,binding signal,[5],"9.24 upbm affinity estimate (log intensity, higher = more binding, comparable within an allelic series)"
same,binding signal,[27],"9.15 upbm affinity estimate (log intensity, higher = more binding, comparable within an allelic series)"
same,binding signal,[7],"9.31 upbm affinity estimate (log intensity, higher = more binding, comparable within an allelic series)"
same,binding signal,[28],"8.93 upbm affinity estimate (log intensity, higher = more binding, comparable within an allelic series)"
same,binding signal,[29],"9.09 upbm affinity estimate (log intensity, higher = more binding, comparable within an allelic series)"
same,binding signal,[9],"9.11 upbm affinity estimate (log intensity, higher = more binding, comparable within an allelic series)"
same,binding signal,[30],"9.07 upbm affinity estimate (log intensity, higher = more binding, comparable within an allelic series)"
ACCGTGGG,binding signal,[1],"7.69 upbm affinity estimate (log intensity, higher = more binding, comparable within an allelic series)"
same,binding signal,[12],"8.39 upbm affinity estimate (log intensity, higher = more binding, comparable within an allelic series)"
same,binding signal,[31],"10.1 upbm affinity estimate (log intensity, higher = more binding, comparable within an allelic series)"
same,binding signal,[4],"7.68 upbm affinity estimate (log intensity, higher = more binding, comparable within an allelic series)"
same,binding signal,[32],"10 upbm affinity estimate (log intensity, higher = more binding, comparable within an allelic series)"
same,binding signal,[13],"8.44 upbm affinity estimate (log intensity, higher = more binding, comparable within an allelic series)"
CGTGGCGC,binding signal,[1],"7.6 upbm affinity estimate (log intensity, higher = more binding, comparable within an allelic series)"
same,binding signal,[2],"9.49 upbm affinity estimate (log intensity, higher = more binding, comparable within an allelic series)"
same,binding signal,[4],"7.68 upbm affinity estimate (log intensity, higher = more binding, comparable within an allelic series)"
same,binding signal,[5],"9.5 upbm affinity estimate (log intensity, higher = more binding, comparable within an allelic series)"
same,binding signal,[7],"9.45 upbm affinity estimate (log intensity, higher = more binding, comparable within an allelic series)"
same,binding signal,[9],"9.81 upbm affinity estimate (log intensity, higher = more binding, comparable within an allelic series)"
ACCCGTGG,binding signal,[1],"7.52 upbm affinity estimate (log intensity, higher = more binding, comparable within an allelic series)"
same,binding signal,[14],"9.91 upbm affinity estimate (log intensity, higher = more binding, comparable within an allelic series)"
same,binding signal,[16],"9.76 upbm affinity estimate (log intensity, higher = more binding, comparable within an allelic series)"
same,binding signal,[4],"7.53 upbm affinity estimate (log intensity, higher = more binding, comparable within an allelic series)"
same,binding signal,[20],"9.78 upbm affinity estimate (log intensity, higher = more binding, comparable within an allelic series)"
same,binding signal,[23],"9.9 upbm affinity estimate (log intensity, higher = more binding, comparable within an allelic series)"
CGGGGGTC,binding signal,[1],"7.85 upbm affinity estimate (log intensity, higher = more binding, comparable within an allelic series)"
same,binding signal,[2],"9.59 upbm affinity estimate (log intensity, higher = more binding, comparable within an allelic series)"
same,binding signal,[3],"8.98 upbm affinity estimate (log intensity, higher = more binding, comparable within an allelic series)"
same,binding signal,[4],"7.45 upbm affinity estimate (log intensity, higher = more binding, comparable within an allelic series)"
same,binding signal,[33],"9.26 upbm affinity estimate (log intensity, higher = more binding, comparable within an allelic series)"
same,binding signal,[5],"9.65 upbm affinity estimate (log intensity, higher = more binding, comparable within an allelic series)"
same,binding signal,[7],"9.62 upbm affinity estimate (log intensity, higher = more binding, comparable within an allelic series)"
same,binding signal,[9],"9.59 upbm affinity estimate (log intensity, higher = more binding, comparable within an allelic series)"
same,binding signal,[11],"9.04 upbm affinity estimate (log intensity, higher = more binding, comparable within an allelic series)"
CGAGGCAC,binding signal,[1],"7.73 upbm affinity estimate (log intensity, higher = more binding, comparable within an allelic series)"
same,binding signal,[2],"9.69 upbm affinity estimate (log intensity, higher = more binding, comparable within an allelic series)"
same,binding signal,[4],"7.43 upbm affinity estimate (log intensity, higher = more binding, comparable within an allelic series)"
same,binding signal,[5],"9.79 upbm affinity estimate (log intensity, higher = more binding, comparable within an allelic series)"
same,binding signal,[6],"9.52 upbm affinity estimate (log intensity, higher = more binding, comparable within an allelic series)"
same,binding signal,[17],"9.57 upbm affinity estimate (log intensity, higher = more binding, comparable within an allelic series)"
same,binding signal,[7],"9.72 upbm affinity estimate (log intensity, higher = more binding, comparable within an allelic series)"
same,binding signal,[19],"9.71 upbm affinity estimate (log intensity, higher = more binding, comparable within an allelic series)"
same,binding signal,[8],"9.5 upbm affinity estimate (log intensity, higher = more binding, comparable within an allelic series)"
same,binding signal,[21],"9.78 upbm affinity estimate (log intensity, higher = more binding, comparable within an allelic series)"
same,binding signal,[9],"9.7 upbm affinity estimate (log intensity, higher = more binding, comparable within an allelic series)"
same,binding signal,[10],"9.56 upbm affinity estimate (log intensity, higher = more binding, comparable within an allelic series)"
